Assay outcomes deposited in PubChem BioAssay by several laboratories.
ABCB6 inh MLPCN: ABCB6 transporter inhibitors, primary screen, K562-ABCB6 cells, flow cytometry, MLPCN library | ATP-binding cassette sub-family B member 6 (Homo sapiens), Q9NP58 | K562-ABCB6 porphyrin accumulation, 1 h; hits give low values | fluorescence ratio to DMSO, % at 10 µM | 360,000 tested, 0.19% active | AID 602162, 2011;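 active = fluorescence ratio to DMSO below 75%, the collection mean minus 3 SD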;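 also: signal is porphyrin accumulated inside mitochondria; 100% equals median channel fluorescence of DMSO control wells; lower ratio means ABCB6 inhibition with less porphyrin fluorescence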
MsrA inhibitor: bovine MsrA enzyme inhibitors, primary screen, biochemical, absorbance, HTS; 360,000 tested, 0.75% active; purified bovine MsrA, absorbance read-out; inhibition, % at 15.5 µM; AID 651718, 2012; Methionine sulfoxide reductase A (Bos taurus);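 also: 0% = vehicle wells with enzyme and 100% = reference inhibitor wells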
SMARCA2 activ: SMARCA2 (BRM) function activators, primary screen, cell-based, luminescence, high throughput | MG213 cells, MMTV-luciferase reporter, dexamethasone, overnight | activation, % at 9.1 µM | 370,000 tested, 1% active; in the data active = activation above about 7.8%;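 also: 0% = vehicle wells and 100% = reference activator wells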
bovine MsrA act: bovine MsrA enzyme activators, primary screen, biochemical, absorbance, HTS; Methionine sulfoxide reductase A (Bos taurus); purified bovine MsrA, absorbance read-out; activation, % at 10.6 µM; 360,000 tested, 0.3% active; AID 602163, 2012; in the data active = activation above about 7.5%;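 also: 0% = vehicle and 100% = reference activator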
MsrA conf: bovine MsrA inhibitors, retest, confirmation, biochemical, absorbance, HTS; AID 651822, 2012; purified bovine MsrA, absorbance read-out; inhibition, % at 15.5 µM; 2,300 tested, 41% active; shares compounds with MsrA inhibitor;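 also: coupled to thioredoxin reductase with NADPH and selenocystamine and DMSO as substrate; 0% = vehicle only and 100% = full effect of reference inhibitor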
Starred values were filed as active, the others as inactive. The list is not random: actives were taken first. Their share in the collection is about 2.1%. Rule as the data show it, unless noted: active = inhibition above about 4.5%; inactive = the rest.

For C/C(=N\NC(N)=S)c1ccc(Cl)s1 the results were ABCB6 inh MLPCN 99.0, MsrA inhibitor 5.7*, SMARCA2 activ -0.7, bovine MsrA act -3.6 and MsrA conf 4.8*.
Screening Cc1cc(C)cc(C(=O)OCCN2CCN(C3CN(Cc4cn(Cc5ccc([N+](=O)[O-])cc5)nn4)S(=O)(=O)C3)CC2)c1 (centres undefined) returned SMARCA2 activ -4.2.
COC(=O)c1cc(-c2cccc(C#N)c2)c(=O)n2c1CCC2 was read as SMARCA2 activ -3.3.
Cc1cc(N/N=C/c2ccc(O)cc2)nc(NS(=O)(=O)c2ccccc2)n1 was read as ABCB6 inh MLPCN 97.0, MsrA inhibitor 4.9*, SMARCA2 activ -4.0, bovine MsrA act -4.6 and MsrA conf 5.3*.
CCOC(=O)c1[nH]c2cc(OC)c(OC)cc2c1NC(=O)c1ccc2c(c1)OCO2 was read as ABCB6 inh MLPCN 90.0, MsrA inhibitor 2.8, SMARCA2 activ -2.2 and bovine MsrA act -18.0.
For CC1(c2nnnn2-c2ccc3ccccc3c2)CSCC(=O)N1C1CC1 (centres undefined) the results were SMARCA2 activ -1.8.
For CCN(CC)c1ccc(/C=N/NC(=O)C2CC2)cc1 the results were ABCB6 inh MLPCN 104.0, MsrA inhibitor 5.8*, SMARCA2 activ 2.4, bovine MsrA act -4.7 and MsrA conf 5.5*.
O=C(OC12CCCN(C1)/C(=C/c1ccncc1)C2)c1cccc(F)c1 (centres undefined) was read as SMARCA2 activ -2.4.
CCOc1cc(/C=N/NC(=O)C(=O)N/N=C/c2ccc(O)c(OCC)c2)ccc1O was read as ABCB6 inh MLPCN 118.0, MsrA inhibitor 5.5*, SMARCA2 activ -2.3, bovine MsrA act -4.0 and MsrA conf 4.1.
Screening CC(=O)c1cnc2sccn2c1=O returned ABCB6 inh MLPCN 101.0, MsrA inhibitor 6.2*, SMARCA2 activ -3.3, bovine MsrA act -1.9 and MsrA conf 2.0.
`NS(=O)(=O)c1ccc(N/N=C/c2ccc(O)cc2O)c([N+](=O)[O-])c1` gave ABCB6 inh MLPCN 96.0, MsrA inhibitor 6.2*, SMARCA2 activ 0.1, bovine MsrA act -6.0 and MsrA conf 3.4.
O=C(N/N=C/c1ccccn1)c1ccccc1 was read as ABCB6 inh MLPCN 98.0, MsrA inhibitor 0.8, SMARCA2 activ 4.3 and bovine MsrA act -1.0.
Screening Cc1cc(C)cc(C(=O)OCCN(C)C2CN(Cc3cn(Cc4ccc([N+](=O)[O-])cc4)nn3)S(=O)(=O)C2)c1 (centres undefined) returned SMARCA2 activ 2.9.
Screening Cc1ccc(S(=O)(=O)/N=C2\C=C(Nc3cccc(C(=O)O)c3)C(=O)c3ccccc32)c(C)c1 returned ABCB6 inh MLPCN 96.0, MsrA inhibitor 25.3*, SMARCA2 activ 1.4, bovine MsrA act -2.6 and MsrA conf 30.2*.
Screening COc1cccc(N=CC2=C(O)CC(C)(C)CC2=O)c1 returned ABCB6 inh MLPCN 106.0, MsrA inhibitor 6.2*, SMARCA2 activ 1.4, bovine MsrA act -2.3 and MsrA conf 4.1.
`Cn1cc(/C=C(\NC(=O)c2ccccc2Cl)C(=O)NCCN2CCOCC2)c2ccccc21` gave ABCB6 inh MLPCN 105.0, MsrA inhibitor 4.8*, SMARCA2 activ -2.8, bovine MsrA act -11.7 and MsrA conf 3.6.
For Cc1ccc(Nc2ccc([N+](=O)[O-])nc2[N+](=O)[O-])cc1 the results were ABCB6 inh MLPCN 96.0, MsrA inhibitor 5.3*, SMARCA2 activ -2.1, bovine MsrA act -7.1 and MsrA conf 5.0*.
For O=C(NCc1ccc(F)c(F)c1)C1C2C=CC3(CN(Cc4ccccc4)C(=O)C13)O2 (centres undefined) the results were SMARCA2 activ -3.1.
O=Cc1cn(-c2ccccc2)nc1-c1ccc2c(c1)OCCO2 was read as ABCB6 inh MLPCN 96.0, MsrA inhibitor 16.8*, SMARCA2 activ 3.7, bovine MsrA act -1.9 and MsrA conf 12.4*.
For C=CCn1c(O)c(N=NC(=S)Nc2ccc(OC)cc2)c2ccccc21 the results were ABCB6 inh MLPCN 97.0, MsrA inhibitor -0.9, SMARCA2 activ -1.8 and bovine MsrA act -12.9.
`C=CCN1[C@@H](C)COc2cc(F)ccc2S1(=O)=O` gave SMARCA2 activ -1.1.
For COc1cc2c(cc1[N+](=O)[O-])n(C(C)C)c(=O)n2C(C)C the results were ABCB6 inh MLPCN 104.0, MsrA inhibitor 8.7*, SMARCA2 activ 3.6, bovine MsrA act -4.2 and MsrA conf 6.3*.
`Oc1ccc2[nH]cc(CCc3ccccc3)c2c1-c1ccccc1` gave SMARCA2 activ -5.1.
`Cn1cc(/C=C(\NC(=O)c2ccccc2)C(=O)N2CCOCC2)c2ccccc21` gave ABCB6 inh MLPCN 93.0, MsrA inhibitor 5.7*, SMARCA2 activ -4.1, bovine MsrA act -4.8 and MsrA conf 3.3.
Screening Cc1ccc(-c2nc(-c3ccncc3)no2)cc1C returned ABCB6 inh MLPCN 98.0, MsrA inhibitor 0.7, SMARCA2 activ 6.3 and bovine MsrA act -6.8.
`COCCCNC(=O)C[C@H]1C[C@@]2(C(=O)OC)C(=C[C@H](C(C)(C)C)O[C@@H]2C)N(Cc2cccc3ccccc23)C1=O` gave SMARCA2 activ -4.3.
For N#C/C(C(=O)N1CCOCC1)=C1\Nc2ccccc2S1 the results were ABCB6 inh MLPCN 103.0, MsrA inhibitor 7.9*, SMARCA2 activ 7.6, bovine MsrA act -7.2 and MsrA conf 5.7*.
For NC(=O)c1ccsc1NC(=O)COC(=O)/C=C/c1ccccc1[N+](=O)[O-] the results were ABCB6 inh MLPCN 92.0, MsrA inhibitor 11.5*, SMARCA2 activ 0.9, bovine MsrA act -1.5 and MsrA conf 9.4*.
COc1ccc(NC(=O)C2Cc3c(-c4ccccc4Oc4ccccc4)ccnc3O2)cc1 (centres undefined) was read as ABCB6 inh MLPCN 96.0, MsrA inhibitor -0.7, SMARCA2 activ -3.5 and bovine MsrA act 0.3.
Screening c1ccc(Cn2ccc3ccc(-c4ccc5ccn(Cc6cccc(Oc7ccccc7)c6)c5c4)cc32)cc1 returned SMARCA2 activ -3.6.
`CN1CCN(c2nc(C#N)cc(-c3ccccc3)n2)CC1` gave ABCB6 inh MLPCN 94.0, MsrA inhibitor 5.0*, SMARCA2 activ 3.5, bovine MsrA act -5.0 and MsrA conf 1.0.
`CC(NC(=O)c1ccc(=O)oc1)c1ccccc1` (centres undefined) gave ABCB6 inh MLPCN 101.0, MsrA inhibitor 7.2*, SMARCA2 activ 1.9, bovine MsrA act -5.2 and MsrA conf 7.4*.
For COc1ccc(C(=O)c2sc3nc(-c4ccccc4)ccc3c2N)cc1 the results were ABCB6 inh MLPCN 234.0 and bovine MsrA act -1.1.
Screening O=C1NC(=O)/C(=C/c2ccco2)N1 returned ABCB6 inh MLPCN 94.0, MsrA inhibitor 7.9*, SMARCA2 activ 0.7, bovine MsrA act -7.3 and MsrA conf 6.2*.
